Screening results (PubChem BioAssay)
Most compounds without a hit are left out; they make up all but 1.1% or so of the library.
RecA splice inh: Mtb RecA intein splicing inhibitors, primary screen, biochemical, fluorescence, HTS; Protein RecA (Mycobacterium tuberculosis (strain ATCC 25618 / H37Rv)), P9WHJ3; cell-free RecA intein splicing; inhibition, % (concentration not given with the values); 290,000 tested, 0.75% active; in the data active = inhibition above about 30%;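 note: 0% = vehicle wells and 100% = reference inhibitor control wells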
Target sequence (P9WHJ3 whole entry, looked up, canonical isoform): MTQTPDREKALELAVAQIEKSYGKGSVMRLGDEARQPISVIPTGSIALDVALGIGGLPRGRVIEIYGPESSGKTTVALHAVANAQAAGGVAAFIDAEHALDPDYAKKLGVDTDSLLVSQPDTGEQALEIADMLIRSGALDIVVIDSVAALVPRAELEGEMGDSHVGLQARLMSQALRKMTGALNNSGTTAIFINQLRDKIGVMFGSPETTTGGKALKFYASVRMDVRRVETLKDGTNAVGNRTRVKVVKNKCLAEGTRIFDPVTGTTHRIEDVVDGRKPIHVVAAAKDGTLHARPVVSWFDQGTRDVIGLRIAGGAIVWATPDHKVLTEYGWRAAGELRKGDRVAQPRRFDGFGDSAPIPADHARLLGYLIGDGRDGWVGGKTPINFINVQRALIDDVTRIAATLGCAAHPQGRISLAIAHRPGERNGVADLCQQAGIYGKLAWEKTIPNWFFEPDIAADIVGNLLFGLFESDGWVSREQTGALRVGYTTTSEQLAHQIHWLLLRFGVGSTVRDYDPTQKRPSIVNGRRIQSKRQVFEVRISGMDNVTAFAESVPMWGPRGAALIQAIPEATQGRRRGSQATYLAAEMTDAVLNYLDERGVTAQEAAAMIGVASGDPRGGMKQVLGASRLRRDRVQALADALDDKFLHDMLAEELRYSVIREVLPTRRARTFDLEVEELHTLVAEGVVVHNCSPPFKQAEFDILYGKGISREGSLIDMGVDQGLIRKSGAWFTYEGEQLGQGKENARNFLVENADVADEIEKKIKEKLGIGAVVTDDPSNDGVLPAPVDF
CCHF vOTU inh-1: CCHFV vOTU protease inhibitors, primary screen, biochemical, Pep-AMC substrate, fluorescence; Crimean-Congo hemorrhagic fever virus L polyprotein viral ovarian tumor (vOTU) protease …; inhibition, % at 11.5 µM; 370,000 tested, 0.55% active; note: 0% = vehicle wells with enzyme and 100% = no enzyme wells
BJeLR viability: MLPCN primary cell-based screen for lethality selective to Ras in HRASV12 cells | BJeLR (HRASV12) viability, CellTiter-Glo ATP luminescence, 48 h | 300,000 tested, 0.17% active | inhibition, % (no concentration beside the values); in the data active = inhibition above about 50%
Y pestis TopoI: Yersinia pestis topoisomerase I inhibitors, primary screen, biochemical, cleavage product accumulation, plate reader, single point; 360,000 tested, 0.064% active; Y. pestis Topo-I cleavage product accumulation; activity, % at 10 µM; AID 504884, 2011; DNA topoisomerase I (Yersinia pestis CO92); in the data active = activity above about 50%, passing the limit was not always enough
Mtb bLac sens: beta-lactam sensitization of Mtb H37Rv, H37Rv; M. tuberculosis H37Rv growth with meropenem, percent inhibition; inhibition, % at 25 µM; 330,000 tested, 0.27% active; call rule not given here;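 note: growth measured after seven days incubation then overnight dye step; 0% = bacteria only wells and 100% = bacteria with antibiotic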
BioA inh: M. tuberculosis BioA enzyme inhibitors, primary screen, biochemical, plate reader, single point, HTS; 360,000 tested, 0.096% active; inhibition, % at 9.99 µM; purified M. tuberculosis BioA enzyme; in the data active = inhibition above about 40%
CCHF vOTU inh-2: CCHFV vOTU protease inhibitors, confirmation, biochemical, Pep-AMC substrate, fluorescence; shares compounds with CCHF vOTU inh-1; Recombinant CCHFV vOTU; inhibition, % at 11.5 µM; 1,900 tested, 17% active; AID 686976, 2013
Active calls of the source: *. Cut-off read from the data, not from the text of the source, unless noted: active = inhibition above about 30%; inactive = the rest.

How did COC(=O)C1(C(=O)OC)C[C@H](/C=C/c2ccccc2)N(Cc2ccccc2OC)[C@@H]1c1ccc(F)cc1 do in these assays?
CCHF vOTU inh-1: 31.2*; CCHF vOTU inh-2: -6.0

What do the screens show for `COc1cccc(/C=N/Nc2nnc(C)n2N)c1OCc1ccccc1Cl`?
RecA splice inh: 2.0; CCHF vOTU inh-1: 75.3*; BJeLR viability: 5.4; Y pestis TopoI: 16.0; Mtb bLac sens: -5.7; CCHF vOTU inh-2: -7.4

What do the screens show for `O=[N+]([O-])c1ccc2[nH]c(O)c(N=Nc3ccc(F)cc3)c2c1`?
RecA splice inh: 0.3; CCHF vOTU inh-1: -12.2; BJeLR viability: 12.0; Y pestis TopoI: -6.4; Mtb bLac sens: -6.0; BioA inh: -0.6

How did N#Cc1c(-c2ccccc2)nc(SCC(=O)Nc2ccc(OC(F)(F)Cl)cc2)[nH]c1=O do in these assays?
RecA splice inh: 19.1; CCHF vOTU inh-1: 31.1*; BJeLR viability: 7.3; Y pestis TopoI: -7.8; Mtb bLac sens: -9.0; BioA inh: 9.0; CCHF vOTU inh-2: 16.1

How did Clc1ccccc1C=NNc1ccccn1 do in these assays?
CCHF vOTU inh-1: -8.4; Y pestis TopoI: -6.4; BioA inh: -0.5

What do the screens show for `CCC(=O)OC1CCC2C3CCC4CC(=O)C=CC4(C)C3CCC12C` (stereo unspecified)?
CCHF vOTU inh-1: 30.2*; Y pestis TopoI: 39.3; CCHF vOTU inh-2: 10.1

How did C=CCn1c(COc2ccc(F)cc2)nnc1SCC(=O)c1c[nH]c2c(CC)cccc12 do in these assays?
RecA splice inh: -3.9; CCHF vOTU inh-1: 36.7*; BJeLR viability: 8.5; Y pestis TopoI: 17.4; Mtb bLac sens: 1.9; BioA inh: -1.1; CCHF vOTU inh-2: 3.0

What do the screens show for `CCCCC[C@@H](C)N1C[C@@H](COCc2ccccc2)Oc2cc(N3CC[C@@H](O)C3)ccc2S1(=O)=O`?
CCHF vOTU inh-1: 30.9*; CCHF vOTU inh-2: -3.8

Results for Cc1cccc(Cn2c(N3CCN(C)CC3)nc3c2c(=O)[nH]c(=O)n3C)c1 ?
RecA splice inh: -0.8; CCHF vOTU inh-1: 3.8; BJeLR viability: -1.5; Y pestis TopoI: -1.4; Mtb bLac sens: -3.0; BioA inh: -0.8

What do the screens show for `COc1cc(/C=C(\C(=O)O)c2ccc(S(=O)(=O)N3CCCC3)s2)ccc1OCCC(C)C`?
CCHF vOTU inh-1: 31.9*; Y pestis TopoI: 10.6; BioA inh: -0.9; CCHF vOTU inh-2: 12.8

What do the screens show for `O=[N+]([O-])c1cc([N+](=O)[O-])c2nonc2c1Nc1ccc(O)cc1`?
RecA splice inh: -11.9; CCHF vOTU inh-1: 63.6*; BJeLR viability: 3.2; Y pestis TopoI: -12.1; Mtb bLac sens: -4.3; BioA inh: 0.0; CCHF vOTU inh-2: -6.0

Results for O=C(Nc1ccccc1F)N1C[C@H]2[C@@H](c3ccccc31)[C@@H](CO)N2C(=O)C1CCCCC1 ?
BioA inh: 1.2

Results for CC(=O)C1=C(O)C(=O)N(CCc2ccccc2)C1c1ccccc1[N+](=O)[O-] (stereo unspecified) ?
RecA splice inh: -1.8; CCHF vOTU inh-1: -8.0; BJeLR viability: -6.2; Y pestis TopoI: -6.7; Mtb bLac sens: 4.3

What do the screens show for `Cc1cc(C(=O)N/N=C2\CC(=O)c3ccccc32)c(C)n1-c1ccccc1`?
RecA splice inh: 11.6; CCHF vOTU inh-1: 30.0*; BJeLR viability: 2.6; Y pestis TopoI: 1.4; Mtb bLac sens: -3.8; CCHF vOTU inh-2: -5.2

How did CCOC(=O)c1c(NC(=O)CN2CCCCC2)sc(CN(C)C)c1-c1ccccc1 do in these assays?
RecA splice inh: 13.5; CCHF vOTU inh-1: -6.7; BJeLR viability: -6.5; Y pestis TopoI: 7.3; Mtb bLac sens: 83.0

Results for COc1cccc(NC(=O)N(C)C[C@H]2Oc3cc(C#CC4(O)CCCC4)ccc3S(=O)(=O)N([C@@H](C)CO)C[C@H]2C)c1 ?
BioA inh: 1.1

How did O=C(NCc1ccc(Cl)cc1)C1CCN(S(=O)(=O)c2cccnc2)CC1 do in these assays?
RecA splice inh: -0.6; CCHF vOTU inh-1: 6.7; BJeLR viability: -4.3; Y pestis TopoI: -1.5; Mtb bLac sens: -5.5; BioA inh: -0.3

How did CCOc1ccc(NC(=O)CN(C)C(=O)c2ccc(C)o2)cc1OCC do in these assays?
RecA splice inh: -0.8; CCHF vOTU inh-1: 31.7*; BJeLR viability: -13.2; Y pestis TopoI: 1.6; Mtb bLac sens: -2.4; BioA inh: 1.1; CCHF vOTU inh-2: -23.3

How did CCCOc1ccc(N)cc1N do in these assays?
RecA splice inh: 30.3*; CCHF vOTU inh-1: 84.8*; BJeLR viability: 5.8; Y pestis TopoI: -39.1; Mtb bLac sens: 24.9; BioA inh: -0.6; CCHF vOTU inh-2: 22.4

Results for COC(=O)C1=C(C(=O)OC)SC2(S1)C(C(=O)OC)=C(C(=O)OC)Sc1c2ssc1=O ?
CCHF vOTU inh-1: 31.8*; Y pestis TopoI: -6.1; CCHF vOTU inh-2: 8.6

Results for C[C@H]1CN([C@@H](C)CO)S(=O)(=O)c2ccc(C#CC(C)(C)O)cc2O[C@H]1CN(C)C ?
BioA inh: -2.3

What do the screens show for `O=C1NC[C@H](Cc2ccccc2)N(C[C@@H]2CCCN2C[C@H](Cc2ccccc2)N2C[C@H](Cc3ccccc3)N(CC3CCCCC3)C(=O)C2=O)C1=O`?
CCHF vOTU inh-1: 29.6*; BioA inh: 2.0; CCHF vOTU inh-2: 2.8

What do the screens show for `C[C@@H]1CN([C@H](C)CO)C(=O)c2cc(-c3ccc(C(=O)N(C)C)cc3)cnc2O[C@H]1CN(C)C(=O)CN(C)C`?
BioA inh: -0.4

Results for CC(C)C[C@@H](CN1CCC[C@@H]1CN1C(=S)NC[C@@H]1Cc1ccc(O)cc1)N1C[C@H](Cc2ccc(O)cc2)N(CC2CCCCCC2)C1=S ?
CCHF vOTU inh-1: 32.4*; BioA inh: -3.0; CCHF vOTU inh-2: -17.0

What do the screens show for `CCn1cc(C(=O)NC2CC(C)(C)Cc3c2cnn3-c2cccc(F)c2)cn1` (stereo unspecified)?
RecA splice inh: 2.0; CCHF vOTU inh-1: -1.1; BJeLR viability: -9.9; Y pestis TopoI: 5.0; Mtb bLac sens: 7.6; BioA inh: 22.2

Results for Cn1c(=O)c2c(ncn2CC(=O)OCC(=O)c2ccc(Cl)cc2)n(C)c1=O ?
RecA splice inh: -1.3; CCHF vOTU inh-1: -5.4; BJeLR viability: -13.4; Y pestis TopoI: -3.6; Mtb bLac sens: -0.8; BioA inh: -0.3

How did CO[C@@H]1CN(C)C(=O)c2ccc(NS(C)(=O)=O)cc2OC[C@H](C)N(Cc2cccnc2)C[C@@H]1C do in these assays?
BioA inh: 0.0

How did COc1ccc(CC(N)c2csc(NC(=O)NCc3ccccc3)n2)cc1 (stereo unspecified) do in these assays?
CCHF vOTU inh-1: 7.5; Y pestis TopoI: -8.2; BioA inh: -1.6
